Source: PubChem BioAssay
tim23-1 inh: growth inhibitors of tim23-1 mutant yeast | inhibition, % at 20 µM | S. cerevisiae tim23-1 growth, BacTiter-Glo luminescence, 24 h | actives 1.3% (n = 330,000);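 active = growth inhibition of the mutant yeast at or above 50%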;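 also: temperature-sensitive mutant grown at 25 °C; plate controls were DMSO-treated mutant yeast for no effect and medium wells lacking yeast for full effect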
NLRP3 yeast inh: blocks the NALP3 inflammasome reconstituted in yeast. Yeast reconstituted NLRP3/ASC/caspase-1, beta-gal luminescence, 24 h. inhibition, % at 10 µM. actives 0.39% (n = 330,000);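 active = inhibition of 50% or more; inactive = inhibition below 50%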;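 also: plate controls were induced DMSO wells for no effect and uninduced yeast grown without galactose for full effect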
tim10-1 inh: inhibits growth of tim10-1 mutant yeast | S. cerevisiae tim10-1 ts strain growth, BacTiter-Glo, 24 h | actives 2.2% (n = 330,000) | inhibition, % at 20 µM;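 active = inhibition of at least 40%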;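 also: mutant grown at 25 °C; 0% = DMSO wells with yeast and 100% = wells holding no yeast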
CR mimetic SO: lowers age-related superoxide in aged yeast cells | AID 2690 | superoxide response (% of plate mean), % at 10 µM | S. cerevisiae aged cells, superoxide DHE fluorescence; stronger effect = lower value | actives 0.18% (n = 330,000);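 active = superoxide response under a set limit, about three screen SD below normal, cut at about 65% in these data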;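 also: yeast aged for seven days with compound at 30 °C before DHE staining; 100% = average MFI of all compound-treated wells on the plate with controls excluded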
TIM10 inh: inhibits growth of TIM10 yeast strain; inhibition, % at 10 µM; actives 1.4% (n = 330,000); AID 463195; S. cerevisiae TIM10 strain growth, BacTiter-Glo luminescence, 24 h;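 active = inhibition of 40% or more at the single tested concentration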;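 also: wild-type TIM10 isogenic control strain grown at permissive 25 °C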
tim10-1 conf: confirmation of tim10-1 mutant yeast growth inhibitors. shares compounds with tim10-1 inh. S. cerevisiae tim10-1 ts strain growth, BacTiter-Glo, 24 h. inhibition, % at 20 µM. actives 56% (n = 7,400). AID 463213;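 active = inhibition of yeast growth at or above a set limit in either of two repeat tests at 20 µM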;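 also: tim10-1 mutant grown at permissive 25 °C to find synthetic lethal compounds; 0% = DMSO yeast wells and 100% = medium wells without yeast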
TIM10 conf: confirmation of TIM10 yeast growth inhibitors | actives 63% (n = 4,600) | AID 463215 | shares compounds with TIM10 inh | inhibition, % at 10 µM | S. cerevisiae tim10 strain growth, BacTiter-Glo luminescence, 24 h;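 active = inhibition of yeast growth at or above a set limit in either of two replicates at 10 µM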;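 also: this counterscreen used the strain with wild-type TIM10; 0% = yeast with DMSO and 100% = medium wells lacking yeast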
Active calls of the source: *; x = no result shown. Rows were chosen to be rich in hits. Some 3.8% of all compounds tested hit in one or more screens of this group.

SMILES	tim23-1 inh	NLRP3 yeast inh	tim10-1 inh	CR mimetic SO	TIM10 inh	tim10-1 conf	TIM10 conf
COc1ccc(OC)c(S(=O)(=O)N2CCCC(C(=O)N3CCOCC3)C2)c1 (configuration not stated)	7	2	-14	93	12	x	x
Cc1ccc(C(OCC(O)CN2CCCCC2)c2ccccc2)cc1 (configuration not stated)	3	2	8	108	-12	x	x
Clc1ccccc1Cn1nnc2c(NCC3CC3)ncnc21	20	17	-3	100	10	x	x
CCC(CC)c1nnc(NC(=O)c2cc(C(=O)OC)cc([N+](=O)[O-])c2)s1	25	16	39	100	8	x	x
O=Cc1coc2c(ccc3ccccc32)c1=O	44	10	41*	104	58*	34*	78*
O=C(N1CCOCC1)N1CCN(S(=O)(=O)c2cccc([N+](=O)[O-])c2)CC1	4	24	1	110	1	x	x
CC(=O)/C(=N/Nc1ccccc1)Sc1nnc(C(O)c2ccccc2)n1-c1ccccc1 (configuration not stated)	22	22	10	101	9	x	x
CCOc1ccc(CN(C)C(=O)[C@H](Cc2ccccc2)NC(=O)OCc2ccccc2)cc1OC	14	8	15	110	23	x	x
Clc1ccc(-c2ccc(/C=N/Nc3cc(N4CCOCC4)nc(N4CCOCC4)n3)o2)cc1	36	8	28	101	2	x	x
O=C(C1CC1)N1CCc2cc(S(=O)(=O)N3CCOCC3)ccc21	10	-16	10	91	-7	x	x
C=CCc1cccc(CNc2nc3ccccc3n2CCC)c1O	40	12	42*	92	45*	14	36*
COC(=O)CNC(c1ccccc1)c1cc(Br)ccc1NC(=O)CCN1CCOCC1 (configuration not stated)	34	26	51*	89	51*	42*	57*
COc1ccccc1C(=O)C1CCCN(C(=O)CCc2ccccn2)C1 (configuration not stated)	1	-3	15	95	-2	x	x
CCNC(=S)N/N=C(\C)c1ccc2ccccc2c1	35	4	42*	96	53*	31*	38*
CCOc1cc(/C=C/C(=O)c2ccc(C)cc2)ccc1OCC(=O)N(C)C	43	10	50*	95	45*	35*	-27
CCc1c(C)c2c(C)nn(-c3ccccc3)c2oc1=O	-1	12	55*	98	42*	54*	21
N/C(=N\OC(=O)CCCOc1ccccc1)c1ccccc1	41	14	44*	84	51*	37*	35*
CC(C)N1CCC2(CC1)N=C(c1ccc3c(c1)OCO3)CC(c1cc(Cl)ccc1O)N2 (configuration not stated)	42	40	53*	84	51*	45*	51*
CC(C)(C)c1cnnn1-c1ccc(NC(=O)c2ccc3c(c2)OCO3)cc1	38	5	44*	115	42*	26	34*
CCCCCCCCCCOC(=O)Cn1c(COc2ccccc2)[n+](C)c2ccccc21	-40	16	-6	82	19	x	x
CC(CN1CCOCC1)C(=O)O (configuration not stated)	1	4	-8	112	-2	x	x
C[C@H]1CNC(=O)C(=O)N1C[C@H](Cc1ccc(O)cc1)NC(=O)CC12CC3CC(CC(C3)C1)C2	12	3	1	97	8	x	x
N/C(Cc1ccc(Cl)cc1Cl)=N\OC(=O)c1cccs1	34	17	73*	105	86*	37*	86*
Cn1cc(-c2nc3ccccc3[nH]2)c2ccccc21	-10	32	41*	100	71*	27	-3
O=C(Nc1ccccc1C(=O)NCc1ccccc1)c1ccccc1	36	11	47*	108	46*	42*	27
SMILES	tim23-1 inh	NLRP3 yeast inh	tim10-1 inh	CR mimetic SO	TIM10 inh	tim10-1 conf	TIM10 conf
Cc1cccc(N=Nc2c(N)n[nH]c2-c2ccc(Cl)cc2)c1	8	21	52*	93	56*	26	13
O=C(CC(CC(=O)c1ccc(Br)cc1)c1cccnc1)c1ccc(Br)cc1	6	1	-14	98	8	x	x
S=C(NCC1CCCO1)N1CCN(c2nc(-c3ccccc3)cs2)CC1 (configuration not stated)	30	0	53*	113	7	29	x
CN(C(=O)COC(=O)c1ccc2c(c1)OCCO2)c1ccccc1	48	3	44*	101	50*	48*	43*
CN(c1cccc(NC(=O)c2ccc(Cl)c(S(=O)(=O)N3CCOCC3)c2)c1)S(C)(=O)=O	19	7	-1	102	7	x	x
Cc1cccc(/C=C/C(=O)c2ccc([N+](=O)[O-])o2)c1	45	34	53*	81	89*	7	98*
COCc1ccc(-c2c(-c3ccsc3)sc3ccccc23)cc1	3	4	0	128	-3	x	x
CCCn1c(/C=C/c2ccccc2)nc2ccccc21	45	44	42*	99	42*	23	28
Clc1ccc2c(c1)c1cc(Cl)ccc1n2CN1CCOCC1	-12	18	63*	90	51*	39*	59*
Cc1ccc(CNC(=O)/C(C#N)=C\c2ccc(N(C)C)cc2)cc1	20	9	45*	88	45*	29	17
Cc1ccc(C)c(NC(=O)CCc2ccc(S(=O)(=O)NC3CCCCC3)cc2)c1	12	12	5	84	6	x	x
CC(C)=CCCC(C)CN1CCC(n2nccc2NC(=O)C2CCCC2)CC1 (configuration not stated)	12	13	8	99	0	x	x
Cc1ccc(/C=C/C(=O)c2c(C)nc3ccccn23)cc1	35	20	37	93	39	x	x
N#CC1(Nc2ccccc2)C(=O)Nc2ccccc21 (configuration not stated)	19	18	12	102	-7	x	x
Cc1ccc(S(=O)(=O)N(Cc2ccccc2)c2ccccc2C(=O)Nc2ccccc2C(=O)NCc2ccco2)cc1	32	0	26	117	11	x	x
Cc1ccc(NCC(=O)N=Nc2c(O)[nH]c3ccc([N+](=O)[O-])cc23)cc1	-22	14	-10	119	-34	x	x
Cc1oc2c(O)c(O)ccc2c(=O)c1-c1cnn(-c2ccccc2)c1	1	-1	27	107	17	x	x
CCOC(=O)c1cnc2c(ccc3ccccc32)c1NCCN(C)C	39	26	55*	92	77*	50*	50*
COC(=O)/C(=C\c1ccc([N+](=O)[O-])o1)NC(=O)c1ccccc1	6	-6	45*	92	44*	40*	32*
